TDP1 inh: qHTS Assay for Inhibitors of Tyrosyl-DNA Phosphodiesterase (TDP1); Tyrosyl-DNA phosphodiesterase 1 (Homo sapiens), Q9NUW8; recombinant TDP1, AlphaScreen DNA substrate cleavage; Potency, µM (doses to about 130 µM), actives largely listed as inhibitors; actives 0.28% (n = 350,000); AID 485290, 2010; further: nearly all actives have a fitted effect of over 40% in size
Target sequence (Q9NUW8 whole entry, looked up): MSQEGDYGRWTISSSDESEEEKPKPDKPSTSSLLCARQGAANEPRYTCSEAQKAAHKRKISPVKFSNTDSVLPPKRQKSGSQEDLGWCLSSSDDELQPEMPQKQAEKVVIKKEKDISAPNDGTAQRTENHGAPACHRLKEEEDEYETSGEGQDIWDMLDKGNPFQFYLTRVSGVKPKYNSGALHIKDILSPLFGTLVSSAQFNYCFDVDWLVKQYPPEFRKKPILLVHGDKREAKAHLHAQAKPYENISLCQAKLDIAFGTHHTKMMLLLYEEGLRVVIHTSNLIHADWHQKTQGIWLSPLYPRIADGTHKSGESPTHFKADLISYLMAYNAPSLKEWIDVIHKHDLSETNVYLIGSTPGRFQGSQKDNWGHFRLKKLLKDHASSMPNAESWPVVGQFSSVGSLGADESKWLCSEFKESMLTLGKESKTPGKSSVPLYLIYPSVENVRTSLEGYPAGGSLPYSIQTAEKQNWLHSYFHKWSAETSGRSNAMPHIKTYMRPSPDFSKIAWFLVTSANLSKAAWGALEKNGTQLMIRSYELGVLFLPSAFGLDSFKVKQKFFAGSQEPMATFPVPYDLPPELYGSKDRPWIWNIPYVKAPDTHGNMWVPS
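Tdp1 1 nM final; 15 min RT w/ cpd; substrate 15 nM, 5 min; beads 10 ug/ml, 10 min; AlphaScreen read. Neg ctrl: no enzyme.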
miR-21 reporter: qHTS Assay for Modulators of miRNAs and/orActivators of miR-21; HeLa miR-21 FLuc reporter, luciferase, 48 h; Potency, µM (doses to about 38.3 µM), actives largely listed as activators; 340,000 tested, under 10 active;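 further: miR-21 action dims this reporter so a rising signal means less miR-21 action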
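Using DMEM plus 10% FBS, HeLa miR-21-FLuc cells are incubated with test compounds (final up to about 40uM) for 48 hours; firefly luciferase signal is then imaged following reagent-mediated lysis.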
TDP1 cell noCPT: qHTS for Inhibitors of human tyrosyl-DNA phosphodiesterase 1 (TDP1): qHTS in cells in absence of CPT; DT40 Tdp1-/- hTDP1 cells, no CPT, ATP luminescence, 48 h; Potency, µM (doses to about 46.2 µM), usual class: inhibitors; actives 15% (n = 420,000); AID 686978, 2013; further: nearly all actives have a fitted effect of over 55% in size
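A cellular qHTS used chicken DT40 cells lacking endogenous Tdp1 but carrying stably transfected human TDP1. Compounds were applied without camptothecin, and cell growth kinetics were judged by ATP-dependent luminescence after ≥48 hr.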
uPA surface inh: qHTS for Inhibitors of Cell Surface uPA Generation | cell surface uPA generation assay, qHTS | Potency, µM (titrated, usually from 38.3 µM), usual class: inhibitors | actives 0.31% (n = 330,000) | AID 540303, 2011; active means well fitted inhibition curve with a large enough effect; inconclusive means small, poorly fitted or top-dose-only effect; inactive means no such curve, though single readings can be large or run the other way; tested in mouse RAW 264.7 cells; further: nearly all actives have a fitted effect of over 55% in size
TDP1 cell CPT: qHTS for Inhibitors of human tyrosyl-DNA phosphodiesterase 1 (TDP1): qHTS in cells in presence of CPT; chicken DT40 Tdp1-/-;hTDP1 cells + 20 nM CPT, ATP luminescence, 48 h; Potency, µM (top dose mostly 46.2 µM), most hits filed as inhibitors; actives 12% (n = 420,000); further: nearly all actives have a fitted effect of over 55% in size
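Chicken DT40 Tdp1-/- cells stably complemented with human TDP1 were seeded at 400 cells/well in medium containing 20 nM camptothecin, exposed to pin-transferred compounds, and grown at 37 °C for at least 48 hr. Viability was read as ATP luminescence.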
Each line names hits and unclear results; the compound was inactive in the other large screens. Rows were chosen to be rich in hits. Some 16% of all compounds tested hit in one or more screens of this group. Unless noted, the call rests on the fitted dose curve; in most records, active means well fitted curve in the direction sought with a large enough effect; inconclusive means small, poorly fitted or top-dose-only effect, or another doubt; inactive means no such curve, though single readings can be large; an effect the other way counts as inactive or inconclusive.

Cc1occc1C(=O)N1CCCC(N2CCN(c3cccc(C(F)(F)F)c3)CC2)C1 (centres undefined)	TDP1 cell noCPT 13µM, TDP1 cell CPT 21µM
Cc1ccc(C)c(NC(=O)c2ccc(CN3CC(=O)N4CCCCC4C3=O)cc2)c1 (centres undefined)	TDP1 cell noCPT 16µM, TDP1 cell CPT 16µM (no result: uPA surface inh)
CC(Oc1ccccc1)C(=O)N1CCN(S(=O)(=O)c2ccc(OC(F)(F)F)cc2)CC1 (centres undefined)	TDP1 cell noCPT inconclusive, TDP1 cell CPT 18µM (no result: TDP1 inh, miR-21 reporter, uPA surface inh)
COc1ccc(C(=O)Nc2cccc(C(=O)OCc3cc(=O)n4nc(C5CC5)sc4n3)c2)cc1	TDP1 cell noCPT inconclusive, TDP1 cell CPT inconclusive (no result: uPA surface inh)
Cc1ccc(Cn2nnc3c(=O)[nH]c(C4CCN(S(=O)(=O)c5ccc(F)cc5)CC4)nc32)cc1	none (no result: uPA surface inh)
C=CCN=C1N[C@@H](c2ccc(Br)cc2)C(C(=O)OC)=C(C)N1Cc1ccccc1	TDP1 cell noCPT inconclusive, TDP1 cell CPT 13µM (no result: TDP1 inh, uPA surface inh)
CCc1nnc(NC(=O)C2CC(=O)N(c3ccc(C)cc3)C2)s1 (centres undefined)	none
CCn1c(NCCO)nc2c(c1=O)C(C)(CC)Cc1ccccc1-2 (centres undefined)	TDP1 cell noCPT 16µM, TDP1 cell CPT inconclusive
COc1ccccc1OCC(=O)/C=C1/N(C)c2ccccc2C1(C)C	TDP1 cell noCPT 20.6µM, TDP1 cell CPT 16.4µM
Cc1cccc(N(C)S(=O)(=O)c2ccc3c(c2)CCC(=O)N3)c1	none (no result: uPA surface inh)
O=C(Nc1ccc(C(F)(F)F)cc1)c1cc(S(=O)(=O)N2CCCc3ccccc32)ccc1F	TDP1 cell noCPT 10µM, TDP1 cell CPT 7.3µM (no result: uPA surface inh)
Clc1ccc2oc3c(Cl)ncnc3c2c1	TDP1 cell noCPT 6.5µM, TDP1 cell CPT 18µM
CCc1ccc(NC(=O)C(=O)NCC(c2cccnc2)N2CCN(c3ccc(F)cc3)CC2)cc1 (centres undefined)	TDP1 cell noCPT 3.66µM, TDP1 cell CPT inconclusive (no result: uPA surface inh)
Cc1cc(C)c(C(=O)Nc2ccc(Br)c(C(F)(F)F)c2)c(C)c1	TDP1 cell noCPT 12µM, TDP1 cell CPT 16µM
O=S(=O)(c1ccc2ccccc2c1)N(CC(O)COCc1ccco1)c1ccccc1 (centres undefined)	TDP1 cell noCPT inconclusive (no result: uPA surface inh)
O=C(O)c1ccc(-c2sc(Nc3ccccc3)n[n+]2-c2ccc(F)cc2)cc1	none (no result: TDP1 inh)
COc1ccc(Cl)c(OC)c1C(=O)NC(=O)Nc1c(F)cc(F)cc1F	none (no result: TDP1 inh)
Nc1cc(Cl)ccc1C(=O)OCC(=O)N1CCCC1	none
Cc1c(NC(=O)[C@@H](NC(=O)c2ccc(Cl)c([N+](=O)[O-])c2)C(C)C)c(=O)n(-c2ccccc2)n1C	TDP1 cell noCPT inconclusive (no result: miR-21 reporter)
Cc1cccc2cc(C#N)c(NCCCNS(=O)(=O)c3ccc(Cl)cc3)nc12	TDP1 cell noCPT inconclusive, TDP1 cell CPT 18µM (no result: TDP1 inh)
O=C(c1ccccc1)c1ccc(C(=O)N2CCN(c3ccccc3O)CC2)cc1	TDP1 cell noCPT 11.6µM, TDP1 cell CPT 25.9µM (no result: TDP1 inh, miR-21 reporter, uPA surface inh)
COc1cccc(CN(C)Cc2cc(=O)oc3c(C)c(C)ccc23)c1	TDP1 cell noCPT inconclusive, TDP1 cell CPT 13µM (no result: TDP1 inh)
COc1ccc([C@@H]2CC=C(C(=O)O)[C@H](c3ccc(C)cc3)N2S(=O)(=O)c2ccccc2C)cc1	none (no result: miR-21 reporter)
CC(C)N1CCc2c(sc(NC(=O)CCc3ccccc3)c2C(N)=O)C1	none
Cc1cccc2cc(C#N)c(NCCNS(=O)(=O)c3ccccc3)nc12	none (no result: TDP1 inh)
Cc1cccc(N2C(=O)CC(n3ccnc3)C2=O)c1C (centres undefined)	none
COc1ccccc1N(C1=NCCCS1)S(=O)(=O)c1ccc(C(C)(C)C)cc1	TDP1 cell noCPT 23µM, TDP1 cell CPT 21µM
COc1ccccc1/C=N/Nc1nncc2ccccc12	TDP1 cell noCPT inconclusive
CCCC(=O)Nc1nc(C)c(-c2csc(Nc3cc(OC)ccc3OC)n2)s1	TDP1 cell noCPT 6.5µM, TDP1 cell CPT 4.6µM
O=C(c1cccc(C(=O)N2CCN(c3ccccc3F)CC2)c1)N1CCN(c2ccccc2F)CC1	TDP1 cell noCPT 23.1µM, TDP1 cell CPT inconclusive
O=C(NCCCn1ccnc1)c1nn2c(C(F)(F)F)cc(-c3ccccc3)nc2c1Cl	TDP1 cell noCPT inconclusive
CCOc1[nH]n(-c2ccccc2)c(=O)c1C=Nc1ccc(Cl)cc1	TDP1 cell noCPT 14.6µM, TDP1 cell CPT inconclusive
COc1ccc(NC(=O)c2cc(-c3sc(NC(=O)c4ccccc4)nc3C)n(-c3ccc(Br)cc3)n2)cc1	none (no result: TDP1 inh, miR-21 reporter, uPA surface inh)
Cc1noc(C)c1C(=O)OCC(=O)c1cc(C)n(Cc2ccccc2Cl)c1C	TDP1 cell noCPT 14.6µM, TDP1 cell CPT 20.6µM
C=CCNC(=O)c1cccc(NS(=O)(=O)c2ccc(Cl)cc2)c1	none
Cc1cccc(NC(=S)NC(=O)/C=C/c2ccco2)c1	TDP1 cell noCPT inconclusive, TDP1 cell CPT 3.26µM
CN(c1ccccc1)S(=O)(=O)c1cccc(NC(=O)C2=NN(c3ccccc3)C(=O)CC2)c1	TDP1 cell noCPT 13µM, uPA surface inh inconclusive, TDP1 cell CPT inconclusive (no result: miR-21 reporter)
CC(C)c1nc(Nc2nc3ccccc3o2)nc2c1CCCC2	none (no result: miR-21 reporter, TDP1 cell noCPT, uPA surface inh, TDP1 cell CPT)
Cc1cc(NS(=O)(=O)c2ccc(NC(=O)COc3ccc(Br)cc3)cc2)nc(C)n1	TDP1 cell noCPT inconclusive, TDP1 cell CPT 15µM
COc1cc(Cn2c3ccc(NC(=O)CCc4ccc(O)cc4)cc3c(=O)n2C)ccc1F	TDP1 cell noCPT 21µM, TDP1 cell CPT inconclusive (no result: TDP1 inh, miR-21 reporter, uPA surface inh)
COc1cccc(Nc2nc(-c3sc(NC(=O)c4ccccc4)nc3C)cs2)c1	TDP1 cell noCPT 21µM, TDP1 cell CPT 18µM
COc1ccc(N=C2NC(=O)C(CC(=O)NCCc3ccc(OC)c(OC)c3)S2)cc1 (centres undefined)	none
COc1cccc(/C=N/NC(=S)NC2CC3CCC2C3)c1OC (centres undefined)	TDP1 cell noCPT 20.6µM, TDP1 cell CPT inconclusive
Cc1[nH]n(C(N)=S)c(=O)c1N=Nc1cccc(C(F)(F)F)c1	TDP1 cell noCPT inconclusive, TDP1 cell CPT inconclusive (no result: TDP1 inh)
Cc1ccccc1NC(=O)N1CCCC(c2nc(-c3ccc(F)cc3)no2)C1 (centres undefined)	TDP1 cell CPT inconclusive (no result: uPA surface inh)
NS(=O)(=O)c1cc(C(=O)N=Nc2c(O)[nH]c3ccccc23)ccc1Cl	TDP1 cell noCPT 18µM, TDP1 cell CPT inconclusive

Compound activity: PubChem BioAssay, National Center for Advancing Translational Sciences (NCATS)
